# Reference: a collection of fitness landscapes (doi:10.1126/science.1257360)
# Over roughly 140,000 sequences, “enrichment ratio after two sorts for PhoP signalling” has its median near 0; the highest 2% begin near 11. Only a selection was taken, and the highest values are over-represented in it overall.
# B1: PhoQ; a variant is named by its letters at X, in order, P23837 (parent)
# chain: MKKLLRLFFPLSLRVRFLLATAAVVLVLSLAYGMVALIGYSVSFDKTTFRLLRGESNLFYTLAKWENNKLHVELPENIDKQSPTMTLIYDENGQLLWAQRDVPWLMKMIQPDWLKSNGFHEIEADVNDTSLLLSGDHSIQQQLQEVREDDDDAEMTHSVAVNVYPATSRMPKLTIVVVDTIPVELKSSYMVWSWFIYVLSANLLLVIPLLWVAAWWSLRPIEALAKEVRELEEHNRELLNPATTRELTSLVRNLNRLLKSERERYDKYRTTLTDLTHSLKTPLXXLQXXLRSLRSEKMSVSDAEPVMLEQISRISQQIGYYLHRASMRGGTLLSRELHPVAPLLDNLTSALNKVYQRKGVNISLDISPEISFVGEQNDFVEVMGNVLDNACKYCLEFVEISARQTDEHLYIVVEDDGPGIPLSKREVIFDRGQRVDTLRPGQGVGLAVAREITEQYEGKIVAGESMLGGARMEVIFGRQHSAPKDE
# Variants of: B1
# Assay: enrichment ratio after two sorts for PhoP signalling (ratio (wild type AVST 3.29)); higher = more functional
# Details: with PhoP (E. coli)
row,Variant,enrichment ratio
1,HWKG,≤ 0.25
2,HYVN,≤ 0.25
3,FNKS,≤ 0.25
4,WKFR,≤ 0.25
5,VMIH,≤ 0.25
6,FQCV,≤ 0.25
7,KYCM,≤ 0.25
8,SRTM,1.44
9,WICM,≤ 0.25
10,SIRL,≤ 0.25
11,SICM,14.4
12,SITM,22.9
13,YTTM,8.49
14,TTTM,19.4
15,KYTM,≤ 0.25
16,GTTM,4.35
17,SICL,11.3
18,KYCL,≤ 0.25
19,NSAY,≤ 0.25
20,MERT,≤ 0.25
21,IMPC,≤ 0.25
22,AHIW,≤ 0.25
23,YHGK,≤ 0.25
24,MHLE,≤ 0.25

row,Variant,enrichment ratio
1,TWGP,≤ 0.25
2,GSVG,≤ 0.25
3,QETM,≤ 0.25
4,SIPM,19.8
5,SIGQ,10.4
6,LTTM,≤ 0.25
7,KYPM,≤ 0.25
8,SICQ,27.6
9,KYCQ,≤ 0.25
10,SIPA,0.817
11,STTM,14.3
12,VWYY,≤ 0.25
13,EDMQ,≤ 0.25
14,VNHC,≤ 0.25
15,AYRQ,≤ 0.25
16,YGPP,≤ 0.25
17,IQKL,≤ 0.25
18,GASY,≤ 0.25
19,SPIT,≤ 0.25
20,AGYW,≤ 0.25
21,ATLH,11.5
22,KYLH,≤ 0.25
23,SRLH,≤ 0.25
24,NSLH,≤ 0.25

row,Variant,enrichment ratio
1,KSLH,≤ 0.25
2,SPLH,≤ 0.25
3,STLH,12.2
4,SSLH,11.4
5,SYLH,0.355
6,SELH,19.4
7,LTLH,≤ 0.25
8,ITLH,≤ 0.25
9,ASPV,0.706
10,LLVM,≤ 0.25
11,PRDH,≤ 0.25
12,IQGR,≤ 0.25
13,RVGK,≤ 0.25
14,TQAC,4.85
15,VIMQ,≤ 0.25
16,WTKP,≤ 0.25
17,ENII,≤ 0.25
18,YTLH,0.617
19,GTLH,8.02
20,TTLH,19.7
21,MYEQ,≤ 0.25
22,YGLT,7.13
23,YGLA,12.8
24,TELV,25.1

row,Variant,enrichment ratio
1,SELV,19.5
2,NELV,2.93
3,TQLV,26.3
4,SILV,2.22
5,NQLV,≤ 0.25
6,YGLS,7.31
7,EQLV,≤ 0.25
8,QELV,≤ 0.25
9,SLLV,6.62
10,WPNN,≤ 0.25
11,YKHG,≤ 0.25
12,AFWQ,≤ 0.25
13,GIFI,≤ 0.25
14,TQRG,≤ 0.25
15,LAFQ,2.23
16,NEYD,≤ 0.25
17,EVIK,≤ 0.25
18,QFDL,≤ 0.25
19,MRMI,≤ 0.25
20,SINK,1.25
21,RMYK,≤ 0.25
22,CTLV,0.326
23,MFLV,≤ 0.25
24,ATLV,12.7

row,Variant,enrichment ratio
1,GTLV,7.85
2,YYLV,≤ 0.25
3,YTLV,15.7
4,ITLV,7.88
5,TTLV,17.9
6,LTLV,1.55
7,MIHK,≤ 0.25
8,FTLV,10.2
9,MILV,13
10,FHSF,≤ 0.25
11,HDGN,≤ 0.25
12,TQVH,8.69
13,LPSI,≤ 0.25
14,ANRW,≤ 0.25
15,MCHW,≤ 0.25
16,GFAN,≤ 0.25
17,KGPY,≤ 0.25
18,NSLV,2.78
19,TSLV,14.6
20,SKHK,≤ 0.25
21,SFLV,1.19
22,FSLV,8.86
23,SSLV,16.8
24,KSLV,≤ 0.25

row,Variant,enrichment ratio
1,SALV,14.6
2,SKLV,12
3,KQLV,≤ 0.25
4,DLQF,≤ 0.25
5,PGYR,≤ 0.25
6,QDIQ,≤ 0.25
7,RNIE,≤ 0.25
8,YSWN,≤ 0.25
9,IQID,≤ 0.25
10,LDQS,≤ 0.25
11,SPLV,≤ 0.25
12,SQLV,11.8
13,MELV,18.1
14,STLV,15.4
15,NFLV,≤ 0.25
16,KYLV,≤ 0.25
17,SYLV,0.334
18,DPLV,≤ 0.25
19,MPLV,≤ 0.25
20,QPLV,≤ 0.25
21,MMLV,≤ 0.25
22,YGLV,13.5
23,ITPL,≤ 0.25
24,WHNG,≤ 0.25

row,Variant,enrichment ratio
1,TSSF,9.67
2,YPTT,≤ 0.25
3,ISMW,≤ 0.25
4,FIHY,≤ 0.25
5,QLFD,3.39
6,HRQG,≤ 0.25
7,YGDM,0.798
8,YGLM,13
9,YGWM,≤ 0.25
10,HFAL,≤ 0.25
11,SCRE,≤ 0.25
12,DVLL,≤ 0.25
13,SESE,24.9
14,RISE,≤ 0.25
15,TISE,24.4
16,SLSE,1.48
17,NESE,≤ 0.25
18,TASE,11.3
19,DDSE,1.96
20,QESE,≤ 0.25
21,AISE,2.44
22,NASE,≤ 0.25
23,KASE,≤ 0.25
24,TESE,20

row,Variant,enrichment ratio
1,HLPY,≤ 0.25
2,MSKE,≤ 0.25
3,YPSK,≤ 0.25
4,TVFP,≤ 0.25
5,VDTN,≤ 0.25
6,SPSE,≤ 0.25
7,DPSE,≤ 0.25
8,SQSE,11.4
9,SISE,12.6
10,SRSE,≤ 0.25
11,GNSE,≤ 0.25
12,SDSE,≤ 0.25
13,KYSE,≤ 0.25
14,LNSE,≤ 0.25
15,SNSE,16.4
16,TVSE,14.1
17,NVSE,≤ 0.25
18,FFRE,≤ 0.25
19,EVVH,≤ 0.25
20,TGPK,≤ 0.25
21,GKHW,≤ 0.25
22,FNVA,≤ 0.25
23,KTII,≤ 0.25
24,SGSE,15.4

row,Variant,enrichment ratio
1,TGSE,7.38
2,GGSE,≤ 0.25
3,IEKG,≤ 0.25
4,LARL,≤ 0.25
5,SSPS,≤ 0.25
6,YHLR,≤ 0.25
7,MSPI,≤ 0.25
8,MSPM,≤ 0.25
9,MSYK,≤ 0.25
10,MSCA,0.541
11,MSTA,≤ 0.25
12,MSCI,16.7
13,MSWM,23.7
14,MSWI,14.1
15,MSYI,12.1
16,MSGM,6.76
17,MSCS,0.763
18,MSYD,≤ 0.25
19,KTWF,≤ 0.25
20,YIVR,≤ 0.25
21,DSYR,≤ 0.25
22,WDLV,≤ 0.25
23,SPGS,≤ 0.25
24,AEGC,2.22

row,Variant,enrichment ratio
1,KAFL,≤ 0.25
2,KSFY,≤ 0.25
3,MSFY,12.3
4,MSAT,7.26
5,WIAS,≤ 0.25
6,NAFL,0.25
7,MAFL,12.9
8,MSSF,0.41
9,MSFD,≤ 0.25
10,MSSM,11.9
11,MSAS,12.6
12,MSQM,≤ 0.25
13,PAHY,≤ 0.25
14,AKLK,≤ 0.25
15,MEND,≤ 0.25
16,PTHW,≤ 0.25
17,AVIT,1.3
18,MIMD,≤ 0.25
19,LLDF,≤ 0.25
20,NAWF,≤ 0.25
21,PFLK,≤ 0.25
22,RPFK,≤ 0.25
23,MSTC,1.5
24,MSHQ,12

row,Variant,enrichment ratio
1,MSGR,≤ 0.25
2,MSLA,5.33
3,MSGI,17.5
4,MSFA,2.31
5,MSLM,15.9
6,MSHP,≤ 0.25
7,MSTD,≤ 0.25
8,MSFC,14.1
9,MSGD,≤ 0.25
10,MSLF,1.86
11,IAPP,≤ 0.25
12,NMIK,≤ 0.25
13,DCGT,≤ 0.25
14,EMPS,≤ 0.25
15,NEEL,≤ 0.25
16,MHMN,≤ 0.25
17,NGVW,≤ 0.25
18,MSLY,0.424
19,MSTI,18.2
20,MRHM,≤ 0.25
21,MSGA,0.29
22,MSHM,22
23,MSGQ,14.3
24,MSFL,13.3

row,Variant,enrichment ratio
1,MEFL,8.98
2,KSFL,≤ 0.25
3,MSGG,≤ 0.25
4,KSHM,≤ 0.25
5,MSCF,1.71
6,SKYM,≤ 0.25
7,CCSC,≤ 0.25
8,FTRK,≤ 0.25
9,MDDW,≤ 0.25
10,ADPG,≤ 0.25
11,VPPG,≤ 0.25
12,LIYG,≤ 0.25
13,MSEL,≤ 0.25
14,MSWL,14.4
15,MSCE,≤ 0.25
16,MSRL,≤ 0.25
17,MSCV,15.3
18,MSTW,≤ 0.25
19,GKQS,≤ 0.25
20,SDCI,4.22
21,QYNK,≤ 0.25
22,GGPL,≤ 0.25
23,SNVY,1.11
24,AKII,13.6

row,Variant,enrichment ratio
1,NAII,≤ 0.25
2,KKII,≤ 0.25
3,AAII,12.4
4,KAII,≤ 0.25
5,ADII,1.41
6,DMTW,≤ 0.25
7,IQGQ,≤ 0.25
8,GIPQ,≤ 0.25
9,TTSL,17.6
10,CTSL,11.6
11,KQSL,≤ 0.25
12,GTSL,9.63
13,CVSL,≤ 0.25
14,YTSL,≤ 0.25
15,TVPF,≤ 0.25
16,QVGW,2.43
17,EDEG,≤ 0.25
18,FEDM,≤ 0.25
